Screening data: PubChem, National Center for Advancing Translational Sciences (NCATS)
TDP1 cell CPT: qHTS for Inhibitors of human tyrosyl-DNA phosphodiesterase 1 (TDP1): qHTS in cells in presence of CPT; AID 686979, 2013; chicken DT40 Tdp1-/-;hTDP1 cells + 20 nM CPT, ATP luminescence, 48 h; Potency, µM (top dose mostly 46.2 µM), hits mostly inhibitors; hit rate 12% among 420,000; also: nearly all actives have a fitted effect of over 55% in size
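Chicken DT40 Tdp1-/- cells stably complemented with human TDP1 were seeded at 400 cells/well in medium containing 20 nM camptothecin, exposed to pin-transferred compounds, and grown at 37 °C for at least 48 hr. Viability was read as ATP luminescence.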
HT1080-NT tox: qHTS for induction of synthetic lethality in tumor cells producing 2HG: qHTS for the HT-1080-NT fibrosarcoma cell line; hit rate 1.6% among 360,000; HT-1080-NT fibrosarcoma viability, CellTiter-Glo ATP luminescence, 48 h; Potency, µM (highest dose often 46.1 µM), usual class: cytotoxic;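 also: NT is the 2HG producing partner of a matched IDH1 knockdown line; nearly all actives have a fitted effect of over 55% in size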
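Fibrosarcoma NT cells, 750 per well in 5% FBS RPMI, were exposed to compound for 48 hours. Viability: CellTiter-Glo luminescence.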
IL-1B inflam inh: qHTS for Inhibitors of Inflammasome Signaling: IL-1-beta AlphaLISA Primary Screen; THP-1 LPS/ATP IL-1B secretion, AlphaLISA, 16 h; active compounds read low; activity change, % at 57.5 µM; hit rate 4.7% among 360,000; AID 743279, 2014; in the data active = activity change below about -50%; inconclusive = mostly about -30% to -49%
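Secreted IL-1B measured by AlphaLISA bead assay after 16 h compound exposure of THP-1 cells; compounds (final up to 57.5 uM) added 1 h before LPS (250 ng/mL) and ATP (1.25 mM) stimulation; lower signal means less secretion.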
HT1080 IDH1KD tx: qHTS for induction of synthetic lethality in tumor cells producing 2HG: qHTS for the HT-1080-IDH1KD cell line; Potency, µM (top dose mostly 46.1 µM), hits mostly cytotoxic; hit rate 2% among 360,000; HT-1080 IDH1 knockdown viability, ATP luminescence, 48 h
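IDH1KD HT-1080 cells, 750/well, RPMI + 5% FBS; compound pinned after 2 h settling; 48 h, 37 °C; CellTiter-Glo luminescence; % activity normalised to DMSO and no-cell wells; curves fitted, classed by r2 and efficacy.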
ALOX12 inh: Primary qHTS assay for inhibitors of human arachidonate 12S-lipoxygenase (ALOX12): Round 2 | Polyunsaturated fatty acid lipoxygenase ALOX12 (Homo sapiens), P18054 | purified 12hLO, xylenol orange hydroperoxide absorbance | Potency, µM (titrated, usually from 108 µM), usual class: inhibitors | hit rate 1.1% among 580,000 | AID 1671190, 2021
Target sequence (P18054 whole entry, looked up): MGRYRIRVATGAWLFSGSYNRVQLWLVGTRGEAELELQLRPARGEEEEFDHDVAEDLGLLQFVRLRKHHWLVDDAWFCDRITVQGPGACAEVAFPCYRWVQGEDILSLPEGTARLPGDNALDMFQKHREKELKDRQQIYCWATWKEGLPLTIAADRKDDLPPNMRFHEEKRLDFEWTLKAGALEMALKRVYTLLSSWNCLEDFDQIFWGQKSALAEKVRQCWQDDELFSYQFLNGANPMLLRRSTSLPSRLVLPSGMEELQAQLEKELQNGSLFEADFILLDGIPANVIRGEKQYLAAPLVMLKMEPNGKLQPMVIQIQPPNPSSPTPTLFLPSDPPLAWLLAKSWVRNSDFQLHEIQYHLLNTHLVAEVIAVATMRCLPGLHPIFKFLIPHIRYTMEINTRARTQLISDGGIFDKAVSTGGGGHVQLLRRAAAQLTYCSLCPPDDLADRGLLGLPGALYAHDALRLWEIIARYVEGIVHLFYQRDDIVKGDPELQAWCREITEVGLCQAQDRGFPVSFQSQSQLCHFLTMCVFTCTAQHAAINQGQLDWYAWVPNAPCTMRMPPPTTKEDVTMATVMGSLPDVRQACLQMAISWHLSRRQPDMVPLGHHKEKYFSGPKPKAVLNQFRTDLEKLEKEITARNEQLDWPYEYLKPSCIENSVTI
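Hydroperoxide product was detected by ferrous iron/xylenol orange as the 573 to 405 nm absorbance ratio. Arachidonic acid at 40 uM (final) was turned over for 30 min at room temperature by 150 nM human 12hLO, pH 7.0 Hepes buffer, after 15 min compound preincubation.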
TDP1 cell noCPT: qHTS for Inhibitors of human tyrosyl-DNA phosphodiesterase 1 (TDP1): qHTS in cells in absence of CPT. DT40 Tdp1-/- hTDP1 cells, no CPT, ATP luminescence, 48 h. Potency, µM (top dose mostly 46.2 µM), usual class: inhibitors. hit rate 15% among 420,000; also: nearly all actives have a fitted effect of over 55% in size
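Chicken DT40 Tdp1-/- cells stably complemented with human TDP1 were seeded at 400 cells/well with DMSO in place of 20 nM camptothecin. After compound pinning, cells grew at least 48 hr at 37 °C; viability read by CellTiter-Glo luminescence.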
A number is an active result; – = inactive; ? = inconclusive; · = no result given; ! = a repeat was not active. Shown is part of a subset that was picked to be rich in hits. Unless noted, calls follow the shape of the dose curve; as a rule, active = well fitted curve in the direction sought with a large enough effect; inconclusive = small, poorly fitted or top-dose-only effect, or another doubt; inactive = no such curve, though single readings can be large; an effect the other way counts as inactive or inconclusive.

SMILES	TDP1 cell CPT	HT1080-NT tox	IL-1B inflam inh	HT1080 IDH1KD tx	ALOX12 inh	TDP1 cell noCPT
O=C1NCCN2CC3(CCN(C(=O)Nc4ccc5c(c4)OCCO5)CC3)CC12 (stereo unspecified)	·	·	·	·	–	·
Cc1ccc(N(CC(=O)NCCc2ccc(Cl)cc2)S(=O)(=O)c2c(C)noc2C)cc1	23.1µM	–	–	–	–	14.6µM
Cn1c(C(=O)Nc2ccc3c(c2)OCO3)cc2c(=O)n(C)c3ccccc3c21	–	–	–	–	–	?
Cc1c(-c2nc3ccccc3[nH]2)c(NC(=O)CC(C)C)n(CC2CCCO2)c1C (stereo unspecified)	·	·	·	·	–	·
Cc1ccc2c(c1)c1c(c(=O)n(-c3ccccc3C)c(=O)n1Cc1ccccc1F)n2C	15µM	·	·	·	–	5.8µM
Cc1ccc(S(=O)(=O)N[C@H](C(=O)OCC(=O)N2N=C(c3ccc(Cl)cc3)CC2c2ccco2)C(C)C)cc1 (stereo partly specified)	23µM	–	–	–	?	23µM
Cc1ccc(-c2csc(N(CCCN3CCOCC3)C(=O)c3ccco3)n2)cc1	?	?	-53	?	?	21µM
COc1ccc(Cl)cc1-c1cc(C(=O)Nc2ccc(F)cc2)[nH]n1	?	–	–	–	–	–
CCC(Sc1nncn2c1cc1sccc12)C(=O)Nc1cccc(OC)c1 (stereo unspecified)	?	·	·	·	–	23µM
CC(=C\c1ccccc1)/C=C1/SC(=S)N(C(C(=O)O)C(C)C)C1=O (stereo unspecified)	–	–	–	–	44.7µM	?
CCOc1cc(C(=S)N2CCOCC2)ccc1OS(=O)(=O)c1ccc(C)cc1	–	–	–	–	–	?
COc1cccc(C2C(C(=O)Nc3ccc(Cl)cc3)=C(C)Nc3c(C(=O)Nc4ccccc4)cnn32)c1OC (stereo unspecified)	23µM	·	·	·	–	?
CCc1noc([C@@H]2CC(F)(F)CN2C(=O)c2ccc(F)cn2)n1	·	·	·	·	–	·
COc1cc(OC)c2c(-c3ccccc3)cc(=O)oc2c1C(CC(=O)N1CCN(c2ccccc2)CC1)c1ccc(N(C)C)cc1 (stereo unspecified)	?	–	–	–	?	?
Cc1ccccc1OCCn1cc(C(=S)N2CCCC2)c2ccccc21	?	–	–	–	?	?
C[C@H](NC(=O)c1nc[nH]c1C(=O)NCc1ccccc1)C(=O)OC(C)(C)C	?	–	–	–	–	?
O=C1C(C=NCc2ccncc2)=C(O)c2ccccc21	–	–	–	–	–	–
O=C(NNC(=O)c1cc(Cl)ccc1O)c1cccs1	?	–	–	?	–	18µM
COc1ccc(C(=O)Nc2ccc3oc(C)nc3c2)c(O)c1	·	·	·	·	–	·
C=CCSc1nc(=O)n2ccc(C)cc2n1	–	–	–	–	–	?
CCCCCNC(=O)C(c1cc2ccccc2o1)n1c(=O)c(-c2cc3ccccc3[nH]2)nc2ccccc21 (stereo unspecified)	?	–	–	–	?	?
CCN(CC)S(=O)(=O)c1ccc2c(c1)N(CC(=O)N1CCN(c3cccc(OC)c3)CC1)C(=O)CO2	20.6µM	·	·	·	–	?
O=C(NCc1ccc2c(c1)OCO2)c1nc(-c2ccc(F)cc2)c2ccccn12	·	·	·	·	–	·
Cc1ccccc1CC(=O)Nc1cccc2cccnc12	·	·	·	·	–	·
Cc1cccc(C)c1-n1nnnc1C(c1ccnc2ccccc12)N(C)Cc1ccccc1 (stereo unspecified)	?	–	–	–	–	16µM
SMILES	TDP1 cell CPT	HT1080-NT tox	IL-1B inflam inh	HT1080 IDH1KD tx	ALOX12 inh	TDP1 cell noCPT
CCOC(=O)C1C(=O)C=C(/C=C/c2ccccc2)CC1c1ccc(Cl)cc1 (stereo unspecified)	29µM	–	–	–	–	?
COc1ccc(C(C)=O)cc1COC(=O)/C=C/c1cc(Br)ccc1F	·	·	·	·	–	·
CC(=O)c1ccc(OCc2cc(C(=O)N3CCC(c4ccncc4)CC3)no2)cc1	12µM	18µM	–	23µM	–	5.8µM
Cc1onc(-c2ccccc2)c1C(=O)Nc1sc2c(c1C#N)CCC2	29.1µM	12.6µM	–	?	?	?
COc1cccc(C2c3c(C)nn(-c4ccc([N+](=O)[O-])cc4)c3N=C3C(=O)Nc4ccccc4N32)c1 (stereo unspecified)	13µM	–	–	–	–	5.8µM
N#Cc1c(-c2ccccc2)c(-c2ccccc2)n(Cc2ccco2)c1NC(=O)c1cccs1	11.2µM	–	–	–	–	?
COc1cccc(C(=O)N2CCC3(CC2)NC(=O)N(c2ccccc2)N3)c1	·	·	·	·	6.3µM	·
COCCn1c(=NC(=O)CCS(=O)(=O)c2ccccc2)sc2ccccc21	20.6µM	–	–	–	–	16.4µM
CC(=O)Nc1ccc(S(=O)(=O)N2CCN(S(=O)(=O)c3ccc(NC(C)=O)cc3)CC2)cc1	–	–	–	–	·	–
CC(=O)C1(O)CCC2C3CCC4CC(=O)CCC4(C)C3C(=O)CC21C (stereo unspecified)	–	–	–	–	–	–
CCC(C)NC(=O)c1cnn(-c2cccc(F)c2)c1-n1cccc1 (stereo unspecified)	20.6µM	·	·	·	?	16.4µM
Cc1cccc(CNc2ncncc2-c2ccccc2CN(C)C)c1	–	·	·	·	–	–
O=C(Nc1cccc(NC(=O)c2nccc3ccccc23)c1)c1ccco1	?	–	–	–	–	10µM
Cc1ccc(NC(=O)c2ccc(N/N=C/c3cccc(O)c3)c([N+](=O)[O-])c2)cc1	9.2µM	7.3µM	–	7.3µM	–	12µM
CCCOc1ccc(OCCNC2CCCC2)cc1	–	–	–	–	?	16.4µM
CCCCCc1c(-c2ccc(Br)cc2)ncn1CCc1ccccc1OC	6.5µM	16µM	-83	21µM	–	4.6µM
Oc1ccccc1Oc1ncc(Br)c(Cl)n1	–	–	–	–	32µM	–
Cc1c(N(Cc2ccccc2F)S(C)(=O)=O)c(=O)n(-c2ccccc2)n1C	·	·	·	·	–	·
O=C(NCc1nc(-c2ccccc2)no1)NC1CCCCC1	·	·	·	·	–	·
CCn1c(/C=C/c2cc[n+](C)cc2)nc2ccccc21	–	–	–	–	11µM	–
